# TEAD-YAP block: TEAD-YAP interaction inhibition; HEK-TIYL cells, TEAD-Gal4/YAP UAS-luciferase luminescence; inhibition, % at 9.12 µM; hit rate 1.4% among 640,000; in the data active means inhibition above about 32%
# MITF primary: inhibitors of human MITF. AlphaScreen MITF homodimerization, bead proximity signal. hit rate 0.91% among 650,000. inhibition, % at 2.6 µM. O75030; in the data active means inhibition above about 50%
# FBW7 activator: activators of human E3 ligase FBW7. Q969H0. AlphaScreen FBW7–phospho-cyclin E peptide binding, activator screen. normalized activity (activation), % at 26.1 µM. hit rate 0.13% among 650,000. AID 1259310; in the data active means normalized activity above about 1.9%;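 further: purified mutant Fbw7 with reduced substrate affinity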
# GPR151 ag: activators of human GPR151; Q8TDV0; PathHunter beta-arrestin GPR151 cells, luminescence; activation, % at 11.2 µM; hit rate 1% among 650,000; AID 1508602; in the data active means activation above about 4.9%
# Target sequence (Q8TDV0 whole entry, looked up): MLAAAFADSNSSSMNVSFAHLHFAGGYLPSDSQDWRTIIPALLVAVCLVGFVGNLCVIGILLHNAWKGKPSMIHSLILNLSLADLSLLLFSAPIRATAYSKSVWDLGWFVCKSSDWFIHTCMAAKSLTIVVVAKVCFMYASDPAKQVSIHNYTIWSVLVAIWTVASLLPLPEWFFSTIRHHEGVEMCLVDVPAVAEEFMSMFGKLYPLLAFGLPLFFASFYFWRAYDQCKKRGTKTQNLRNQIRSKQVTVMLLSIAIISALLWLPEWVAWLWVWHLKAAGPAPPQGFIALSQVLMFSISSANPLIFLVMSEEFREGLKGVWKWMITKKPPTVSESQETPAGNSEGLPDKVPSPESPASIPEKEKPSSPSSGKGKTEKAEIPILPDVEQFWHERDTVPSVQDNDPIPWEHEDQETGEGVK
# MITF inh conf: human MITF inhibition, confirmation; shares compounds with MITF primary; AlphaScreen MITF homodimerization, biotin/His-MITF beads; inhibition, % at 2.6 µM; hit rate 16% among 4,700;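 active means inhibition above a cutoff derived from the DMSO control wells, cut at about 28% in these data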;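 further: inhibitors lower the bead chemiluminescence by keeping MITF from dimerizing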
# AlphaScreen DR: AlphaScreen optical interference, dose response counter-screen; shares compounds with MITF primary; AlphaScreen optical interference counterscreen, cell-free; IC50, µM; hit rate 6% among 480; AID 1259373; call rule not given here
# AS interf ctr: optically interferes with AlphaScreen signal; shares compounds with MITF primary; LysRS AlphaScreen counterscreen, signal interference, triplicate; inhibition, % at 2.6 µM; hit rate 7.6% among 4,700;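 active means inhibition above a cutoff derived from the DMSO control wells, cut at about 30% in these data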
# Hits are given with their value; n = inactive; x = not tested or not shown. A selection: hits, their analogues and other compounds. The true share with any hit is near 3.5%.
SMILES,TEAD-YAP block,MITF primary,FBW7 activator,GPR151 ag,MITF inh conf,AS interf ctr,others
CCC(C)(C)n1nnnc1CN(Cc1ccccc1)Cc1cccs1,n,76,n,n,n,n,
CCOC(=O)C1CCN(Cc2cc(OC)ccc2OC)CC1,n,n,n,n,x,x,
Cc1ccc(Cl)c(OCCCN2CCOCC2)c1,n,55,n,n,n,n,
CCOc1ccccc1N1CCN(Cc2ccoc2)CC1,n,53,n,n,n,n,
C=CCc1cc(OC)ccc1OCCCCN1CCOCC1,n,n,n,n,x,x,
CN1CCN(CCOCCOc2ccc(Cl)cc2C(C)(C)C)CC1,n,68,n,n,n,33,
O=C(NCC1CCC2(CCN(C(=O)Cc3ccccc3)CC2)O1)c1ccc(F)c(Cl)c1 (stereo unspecified),n,n,n,n,x,x,
O=C(O)c1ccc(O)c(C=Nc2ccc(N=Cc3cc(C(=O)O)ccc3O)cc2)c1,n,70,n,n,73,n,AlphaScreen DR=n
CC(C)c1ccc(NC(=O)c2ccc([N+](=O)[O-])cc2)cc1,n,n,n,n,x,x,
Fc1ccc(CN2CCN(CC3CC4C=CC3C4)CC2)cc1 (stereo unspecified),n,79,n,n,n,n,
O=C(c1ccc2cc[nH]c2c1)N1CCNCC1,n,n,n,n,x,x,
O=C(c1ccccc1F)N1CCN(Cc2ccccc2[N+](=O)[O-])CC1,n,62,n,n,n,n,
O=C(C1CCCN(C2CCN(Cc3ccccc3)CC2)C1)N1CCN(c2ccccc2)CC1 (stereo unspecified),n,73,n,n,n,n,
CCn1c(=O)cc(OCC(=O)N(C)c2cc(Cl)c(OC)cc2OC)c2ccccc21,n,n,n,n,x,x,
O=C(Cn1nnc(-c2ccccc2)n1)N/N=C/c1ccccc1C(F)(F)F,n,n,n,n,x,x,
CCCN1CCN(Cc2csc(Nc3ccc(C)cc3)n2)CC1,n,61.5,n,n,n,n,
Fc1ccc(-c2cc(N3CCN(c4ccccn4)CC3)nc(-c3cccnc3)n2)cc1,n,73.2,n,n,n,n,
CCN(C(=O)COC(=O)c1cccc(C)c1[N+](=O)[O-])C1CCS(=O)(=O)C1 (stereo unspecified),n,n,n,n,x,x,
COc1cc2nc(CN3CCCCCCC3)[nH]c(=O)c2cc1OC,n,n,n,n,x,x,
CC1(C)Cc2cccc(OCC(=O)OCC(=O)c3ccc(F)cc3)c2O1,n,n,n,n,x,x,
Cc1ccnc(N/C=C(\Cl)C(=O)C(F)(F)F)c1,n,n,n,n,x,x,
Clc1cccc(CN2CCN(Cc3ccccn3)CC2)c1,n,70,n,n,n,n,
O=C(Nc1ccc(Cl)cc1Cl)N1CCN2C(=O)[C@@H]3CSCN3C(=O)[C@H]2C1,n,70,n,n,66,n,AlphaScreen DR=n
CCN1CCC(NCc2ccc(F)cc2)CC1,n,n,n,n,x,x,
COc1ccc(OC)c(S(=O)(=O)NCc2cccnc2)c1,n,n,n,n,x,x,
SMILES,TEAD-YAP block,MITF primary,FBW7 activator,GPR151 ag,MITF inh conf,AS interf ctr,others
COc1ccc(C)cc1NC1CCCCC1,n,77,n,n,n,n,
O=C(Cc1cccs1)N/N=C\c1ccccc1Br,n,n,n,n,x,x,
CCCCC(=O)Nc1c2c(nn1C(C)(C)C)CS(=O)C2 (stereo unspecified),n,n,n,n,x,x,
CCN(CC)S(=O)(=O)c1cccc(C(=O)N/N=C(\C)c2ccc(O)cc2O)c1,n,n,n,n,x,x,
Cc1nn(C)c(C)c1S(=O)(=O)N1CCCC(C(=O)c2ccc3c(c2)OCO3)C1 (stereo unspecified),n,n,n,n,x,x,
CCOCCCNCC(=O)N1c2ccc(C)cc2C(C)CC1(C)C (stereo unspecified),n,56,n,n,n,n,
Clc1cccc(-n2cc(-c3ccccc3)c3c(N4CCN(c5ccccc5Cl)CC4)ncnc32)c1,n,n,n,n,x,x,
c1ccc(CCCN2CCN(Cc3ccco3)CC2)cc1,n,55,n,n,n,n,
COc1cc(OC)c(OC)cc1CN1CCN(Cc2ccc(OC)c(OC)c2OC)CC1,n,59,n,n,n,n,
O=[N+]([O-])c1ccc(-c2cn3cc(Cl)ccc3n2)cc1,n,n,n,n,x,x,
O=C(Nc1ccccc1C(F)(F)F)c1ccc(NC(=O)c2ccco2)cc1,n,n,n,n,x,x,
CC1CCCC(NC2CC(=O)N(c3ccccc3)C2=O)C1C (stereo unspecified),n,n,n,n,x,x,
NC(=O)c1ccc(N=Cc2cc(Br)ccc2O)cc1,n,n,n,n,x,x,
COc1ccccc1/C=N/c1nc(-c2ccccc2)c(C)s1,n,n,n,n,x,x,
CCOC(=O)/C(N=Nc1ccc([N+](=O)[O-])cc1)=C(\O)CCl,n,n,n,n,x,x,
COc1cc(/C=N/O)ccc1OCc1ccc(F)cc1,n,n,n,n,x,x,
Cc1cc(C)c(-c2cc(C(F)(F)F)[nH]n2)c(=O)[nH]1,n,n,n,n,x,x,
O=[N+]([O-])c1ccc(CN2CCC(N3CCN(c4ccccc4)CC3)CC2)cc1,n,78,n,n,n,n,
CN1CCN(CCOCCOc2cccc(Cl)c2Cl)CC1,n,51,n,n,n,n,
Cc1ccc(-n2ncc(C(=O)N3CCC4(CC3)OCCO4)c2-n2cccc2)cc1Cl,n,n,n,n,x,x,
Cc1cc(N2CCOCC2)nc2ccc(NC(=O)c3ccccc3F)cc12,n,n,n,n,x,x,
COc1cccc(CC2=NOC(C(=O)NCC(O)COc3cccc(OC)c3)C2)c1 (stereo unspecified),n,n,n,n,x,x,
Clc1ccc(OCCCCN2CCNCC2)c(Br)c1,n,79,n,n,n,n,
O=C1NC(=O)/C(=C\c2cccn2-c2ccc(C(=O)O)cc2)N1,n,66,n,n,n,n,
CN1CC[C@H](Oc2cc(-c3cn[nH]c3)ccc2NC(=O)OCc2ccccc2)C1,n,53.2,n,n,57.2,n,AlphaScreen DR=n
SMILES,TEAD-YAP block,MITF primary,FBW7 activator,GPR151 ag,MITF inh conf,AS interf ctr,others
O=C(C1CCCN(Cc2ccncc2)C1)N1CCc2ccccc2C1 (stereo unspecified),n,90,n,n,n,n,
CC(C)(C)c1cc(Cl)ccc1OCCOCCN1CCOCC1,n,64.3,n,n,n,n,
COc1nc(NCCN(C(C)C)C(C)C)nc(-c2ccccc2)n1,n,n,n,n,x,x,
CC(C)(C)C(=O)CC(C)(O)c1ccccc1 (stereo unspecified),n,n,n,n,x,x,
Fc1ccc(OCCN2CCNCC2)cc1,n,60.4,n,n,n,n,
CCOC(=O)COc1cccc2c(=O)n(CC(=O)Nc3ccc(C)cc3)ccc12,n,n,n,n,x,x,
COc1cccc(C(=O)N2CCN(Cc3cc(Br)ccc3OC)CC2)c1,n,58,n,n,n,n,
C=CCc1cccc(OC)c1OCCCN1CCN(C)CC1,n,78,n,n,n,n,
CCCN1C(=O)/C(=C/c2ccco2)SC1=S,n,n,n,n,x,x,
Cc1c(C(=O)N/N=C\c2ccc([N+](=O)[O-])cc2)nnn1-c1nonc1N,n,n,n,n,x,x,
O=c1[nH]c(CNCCN2CCOCC2)nc2sc3c(c12)CCC3,n,105,n,n,n,100,
